Assay outcomes as filed in PubChem.
The list is not random: actives were taken first. Their share in the collection is about 4.4%.
TIM10 inh = growth inhibitors of isogenic TIM10 control yeast, primary screen, counter-screen for tim10-1 yeast inhibitor project, luminescence, uHTS. S. cerevisiae TIM10 strain growth, BacTiter-Glo luminescence, 24 h. inhibition, % at 10 µM. 330,000 tested, 1.4% active. AID 463195, 2010;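 active means inhibition of 40% or more at the single tested concentration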;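 further: wild-type TIM10 isogenic control strain grown at permissive 25 °C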
tim10-1 inh = growth inhibitors of tim10-1 mutant yeast, primary screen, luminescence, uHTS | S. cerevisiae tim10-1 ts strain growth, BacTiter-Glo, 24 h | inhibition, % at 20 µM | 330,000 tested, 2.2% active | AID 463190, 2010;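 active means inhibition of at least 40%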;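 further: mutant grown at 25 °C; 0% = DMSO wells with yeast and 100% = wells holding no yeast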
tim23-1 inh = growth inhibitors of tim23-1 mutant yeast, primary screen, luminescence, uHTS; S. cerevisiae tim23-1 growth, BacTiter-Glo luminescence, 24 h; inhibition, % at 20 µM; 330,000 tested, 1.3% active; AID 463212, 2010;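 active means growth inhibition of the mutant yeast at or above 50%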;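 further: temperature-sensitive mutant grown at 25 °C; plate controls were DMSO-treated mutant yeast for no effect and medium wells lacking yeast for full effect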
SKKanGAS inh = S. pyogenes SKKanGAS growth inhibitors in kanamycin, primary screen, streptokinase expression inhibitor project, SKKanGAS strain, BacTiter-Glo luminescence; 6 h; inhibition, % at 7.5 µM; 300,000 tested, 1.3% active;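 active means mean replicate score, as percent of positive control median, at least 50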;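 further: strain carries kanamycin resistance gene driven by streptokinase promoter and grows in 40 µg/ml kanamycin; loss of luminescence reflects streptokinase promoter inhibition or plain growth inhibition; 0% = median of DMSO wells and 100% = positive control at its reference dose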
PfHsp90 set2 = growth inhibition of PfHsp90-expressing yeast, primary screen, antimalarial PfHsp90 inhibitor project, S. cerevisiae, BacTiter-Glo luminescence, single point, set 2. AID 504621, 2011. 310,000 tested, 0.32% active. BacTiter-Glo ATP, 48 h; yeast lacking PDR1 and PDR3 efflux regulators. inhibition, % at 9.4 µM;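 active means every replicate shows inhibition above about 80%, whatever the replicate mean, limit read from the data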;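 further: 0% = DMSO neutral controls and 100% = 20 µM radicicol positive controls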
tim10-1 conf = growth inhibitors of tim10-1 mutant yeast, confirmation, single concentration, luminescence, S. cerevisiae; shares compounds with tim10-1 inh; S. cerevisiae tim10-1 ts strain growth, BacTiter-Glo, 24 h; inhibition, % at 20 µM; 7,400 tested, 56% active; AID 463213, 2010;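 active means inhibition of yeast growth at or above a set limit in either of two repeat tests at 20 µM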;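 further: tim10-1 mutant grown at permissive 25 °C to find synthetic lethal compounds; 0% = DMSO yeast wells and 100% = medium wells without yeast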
* = called active by the depositor; nt = no result shown.

SMILES | TIM10 inh | tim10-1 inh | tim23-1 inh | SKKanGAS inh | PfHsp90 set2 | tim10-1 conf
COc1ccc(S(=O)(=O)Oc2ccccc2C(=S)N2CCOCC2)cc1 | 2.7 | 24.5 | 23.9 | 5.8 | nt | nt
COc1ccc(C(=O)NNC2=Nc3cccc4cccc2c34)cc1 | 0.9 | -26.4 | -8.0 | 37.6 | -50.3 | nt
O=C1NC(=O)C2(CCCC2)N1 | nt | nt | nt | nt | 12.3 | nt
COc1ccccc1C(=O)Nc1ccccc1C(=O)N1C(C)CCCC1C (stereo not drawn) | 7.8 | 44.0* | 28.1 | 1.0 | 12.7 | 31.5*
O=C(Nc1sc2c(c1C(=O)c1ccc(Cl)cc1)CCCC2)c1cccnc1 | 23.1 | 40.8* | 31.8 | 14.5 | nt | 28.0
O=C(COc1ccc(S(=O)(=O)NC2CCCCC2)cc1)N1CCN(c2cccc(Cl)c2)CC1 | 18.0 | 45.9* | 25.3 | 1.0 | 23.2 | 21.4
O=C(c1ccc(N2CCN(S(=O)(=O)c3ccccc3)CC2)c([N+](=O)[O-])c1)N1CCOCC1 | 4.2 | 8.9 | 12.4 | 11.9 | -22.5 | nt
CCCCCCCCCCCCC/C=C/[C@@H](O)[C@@H](N)CO | 22.2 | 43.9* | 35.0 | 93.9* | 21.3 | 0.9
Oc1ccc(C=Nc2ccc(N3CCOCC3)cc2)c(O)c1 | -5.1 | 12.5 | 16.1 | 1.9 | -3.1 | nt
COc1ccccc1OCCNC(=O)C1CC(=O)N(c2ccc3c(c2)OCCO3)C1 (stereo not drawn) | -6.6 | -11.3 | -4.4 | 0.0 | nt | nt
Cc1cccn2c(=O)c3cc(C(=O)NC4CCCC4)c(=N)n(Cc4ccc(F)cc4)c3nc12 | 12.9 | 43.2* | 19.2 | 5.4 | -7.7 | -17.8
CC1(C)CC(=O)C(C(O)c2ccccc2)C(C)(C)N1 (stereo not drawn) | 2.2 | 6.1 | 5.8 | 2.4 | 1.3 | nt
COc1cc(NC(=S)Nc2ccc3c(c2)OCCO3)cc(OC)c1OC | 28.2 | 7.2 | 17.7 | -0.7 | 13.5 | nt
Cc1cccc(/C(N)=N/OC(=O)Cc2ccccc2)c1 | 34.4 | 37.4 | 29.8 | 25.7 | 8.4 | nt
O=C(CC1S/C(=N/N=C2CCCCCC2)NC1=O)Nc1ccc(Br)cc1F (stereo not drawn) | 17.1 | 44.0* | 34.6 | 1.2 | -7.7 | 21.5
CC(C)[C@H](NS(=O)(=O)c1ccccc1)C(=O)OCC(=O)N1N=C(c2ccc(Cl)cc2)CC1c1ccco1 (stereo partly drawn) | 19.9 | 40.9* | 34.4 | 16.5 | -11.4 | 21.9
CC(C)(C)OC(=O)N1CCC(c2cc(-c3cccs3)n[nH]2)CC1 | 24.8 | 34.8 | 29.5 | 0.1 | -4.6 | nt
C/C(=N/NC(=O)c1ccc(Br)o1)c1cccc(NC(=O)c2ccc(F)cc2)c1 | 28.8 | 49.3* | 40.3 | 5.1 | nt | 39.5*
CSc1nc(N)nc2c1ncn2CC(=O)NCCCc1ccccc1 | -3.7 | -8.7 | -4.6 | nt | -4.1 | nt
CC(C)(C)c1ccc(C(=O)NNc2cc(N3CCCCC3)nc(N3CCCCC3)n2)cc1 | 23.4 | 40.1* | 34.0 | 25.2 | -61.2 | 35.9*
CN1C(=O)N(CC(=O)Nc2nccs2)C(=O)C12CCCCC2 | 7.1 | 0.8 | 11.8 | nt | -5.4 | nt
COc1cc2ccccc2cc1C(=O)N(CCN(C)C)c1nc2ccc(Br)cc2s1 | 33.3 | 53.7* | 18.4 | 5.6 | 10.2 | -8.6
N#CC(C#N)=Cc1cc2ccccc2nc1N1CCOCC1 | 25.6 | 44.5* | 49.4 | -4.6 | -30.5 | 21.1
CC(O)/C=C/c1ccc2ccccc2n1 (stereo not drawn) | 13.1 | 48.7* | 34.9 | -0.8 | 3.8 | 35.4*
CC(C)(C)NC(=S)N/N=C/c1c(Cl)cccc1Cl | 36.9 | 40.5* | 32.5 | -7.0 | 0.2 | 20.8
SMILES | TIM10 inh | tim10-1 inh | tim23-1 inh | SKKanGAS inh | PfHsp90 set2 | tim10-1 conf
Clc1ccc2c(c1)-c1nnc(Br)n1-c1ccccc1S2 | -3.1 | 47.5* | 46.2 | 19.4 | 6.1 | 14.4
COCCN(C(=O)c1ccc(COc2ccccc2)o1)c1c(N)n(CC(C)C)c(=O)[nH]c1=O | 6.6 | -4.1 | -7.1 | nt | -6.4 | nt
CSc1ccccc1C(=O)NC1CCCN(c2ccc(C(F)(F)F)cn2)C1 (stereo not drawn) | -7.0 | 42.8* | 24.5 | -0.8 | -21.2 | 3.4
COc1cccc(-c2nnc(SCN3C(=O)c4ccccc4C3=O)n2C)c1 | 35.3 | 41.6* | 31.9 | -0.1 | 13.3 | 33.0*
Clc1ccc2ncc(-c3nnnn3-c3ccccc3)c(-c3ccccc3)c2c1 | 29.6 | 44.0* | 48.4 | 1.5 | -37.4 | 36.1*
Cn1ccc2ccc(C3=CC(=O)C[C@H](c4ccc(F)cc4)C3)cc21 | -1.6 | 21.2 | 32.5 | nt | -31.1 | nt
CC(=O)Nc1nnc(C2=COCCO2)o1 | -6.2 | 2.5 | 6.5 | -1.8 | nt | nt
Cc1cc(C(=O)NNC(=O)C(C)(C)Oc2ccc(Cl)cc2)c(C)o1 | 2.4 | 5.9 | 17.1 | nt | 13.9 | nt
CCc1cccc(NS(=O)(=O)c2ccc(-n3cccn3)cc2)c1 | 12.3 | 50.4* | 37.9 | 3.4 | 0.8 | 17.9
COc1ccc(/C=N/NC(=O)c2cccnc2)c2ccccc12 | -11.4 | 16.4 | 13.6 | -2.0 | -2.5 | nt
O=S(=O)(Nc1ccc(-c2nc3cccnc3s2)cc1)c1cccs1 | 4.1 | 9.6 | 14.4 | 3.6 | -4.1 | nt
N#Cc1cc(C(=O)c2cc(Cl)ccc2O)cn(-c2ccccc2)c1=O | 24.2 | 37.6 | 42.3 | -1.5 | -16.3 | nt
Cn1cc(/C=C(\C#N)C(=O)Nc2ccccc2O)c2ccccc21 | 21.4 | 11.4 | 12.4 | 20.7 | -10.2 | nt
Cc1ccc(NC(=O)c2ccccc2NC(=O)Cc2ccccc2)cc1 | 29.9 | 43.5* | 32.1 | -6.9 | -7.3 | 20.9
Cc1ccc2ccccc2[n+]1CCCS(=O)(=O)[O-] | -10.4 | 1.0 | 7.3 | -1.1 | 11.7 | nt
CC1(C)SC(=S)N(NC(=O)Nc2ccccc2)C1N(O)C(=O)Nc1cccc2ccccc12 (stereo not drawn) | 14.3 | 41.7* | 30.8 | 38.5 | -5.8 | 24.4
O=C(O)c1cccnc1SCc1cccc(Br)c1 | -0.8 | 22.6 | 17.6 | 4.8 | 27.8 | nt
COc1ccc(Cn2c(=S)[nH]c3ccsc3c2=O)cc1 | 28.2 | 51.4* | 20.9 | -1.2 | -29.1 | 19.1
O=C(C[n+]1ccc(/C=C/c2ccccc2)cc1)c1ccc2c(c1)OCCO2 | 9.1 | 15.5 | 5.6 | 7.8 | -3.7 | nt
C/C(N)=C(/C#N)C(=O)COC(=O)C1CCN(S(=O)(=O)c2cccs2)CC1 | -8.0 | -3.8 | 12.1 | nt | nt | nt
O=[N+]([O-])c1ccc(Sc2nccn2Cc2ccccc2)c([N+](=O)[O-])c1 | 35.0 | 50.9* | 39.0 | 0.7 | -10.7 | 25.6
CC1CCC2(CC1)C(Nc1cccc(Cl)c1)=NC(=S)N2CC#N (stereo not drawn) | 30.5 | 43.0* | 40.9 | -3.7 | -25.1 | 39.3*
